Records with an inconclusive call do not appear. Calls of active or inactive are those of the source. The call rests on the fitted dose curve; in most records, active means well fitted inhibition curve with a large enough effect; inconclusive means small, poorly fitted or top-dose-only effect; inactive means flat fitted curve, though single readings scatter.
Tests used:
Test in all cases: qHTS profiling for inhibitors of Plasmodium falciparum proliferation (AID 504749); further: nearly all actives have a fitted effect of over 60% in size
Conditions in all cases: P. falciparum in erythrocytes, SYBR Green DNA, 72 h; series mostly up to 28.7 µM
ATS95 = test system: ATS95
Procedure, shortened: (§1)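 P. falciparum-infected erythrocytes (0.3% parasitemia, 2.5% hematocrit) incubated with compound 72 h at 37 C, 5% CO2. Parasite DNA detected by SYBR Green after lysis, overnight at room temperature; normalised to 0.29 uM artemisinin and DMSO.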

C2A = test system: C2A
Procedure, shortened: as §1

CP185 = test system: CP185
Procedure, shortened: as §1

CP191 = test system: CP191
Procedure, shortened: as §1

CP192 = test system: CP192
Procedure, shortened: as §1

CP194 = test system: CP194
Procedure, shortened: as §1

CP201 = test system: CP201
Procedure, shortened: as §1

CP211 = test system: CP211
Procedure, shortened: as §1

CP215 = test system: CP215
Procedure, shortened: as §1

CP203 = test system: CP203
Procedure, shortened: as §1

Measured: Potency
Potency means the concentration at half of the fitted maximal effect.

CCCCN(CCCC)CCCOC(=O)c1ccc(N)cc1
not listed: CP203
inactive: all other assays above

CCCCCCCCCCCCCCCC(=O)NCCO
not listed: CP203
inactive: all other assays above

COc1ccc(S(=O)(=O)Nc2nnc(CC(C)C)s2)cc1
not listed: CP203
inactive: all other assays above

CC(=O)c1ccc2c(c1)N(CCCN(C)C)c1ccccc1S2
not listed: CP194 | CP203
inactive: all other assays above

CCOC(CN1CCN(CC(C)C(=O)c2ccccc2)CC1)c1ccccc1 (centres undefined)
not listed: CP194
inactive: all other assays above

O=c1cc(CO)occ1O
not listed: CP203
inactive: all other assays above

Oc1cn2c(n1)Nc1ccc(Cl)c(Cl)c1C2
not listed: CP201 | CP203
inactive: all other assays above

COc1cc(C(=O)N2CCOCC2)cc(OC)c1OC
not listed: CP203
inactive: all other assays above

O=c1[nH]c(=O)c2[nH]c(=O)[nH]c2[nH]1
not listed: CP203
inactive: all other assays above

O=C(O)c1ccccc1O
not listed: CP203
inactive: all other assays above

CCOc1ccc2ccccc2c1C(=O)N[C@@H]1C(=O)N2[C@@H]1SC(C)(C)[C@@H]2C(=O)O
not listed: CP203
inactive: all other assays above

[O-][n+]1cccc(CO)c1
not listed: CP203
inactive: all other assays above

NCCNCCNCCNCCN
not listed: CP203
inactive: all other assays above

COc1cc2[nH]c(=O)[nH]c(=O)c2cc1OC
not listed: CP203
inactive: all other assays above

O=C1NC(=O)[C@@]2(CCOc3ccc(F)cc32)N1
not listed: CP203
inactive: all other assays above

CCC(=O)Nc1ccc(O)cc1
not listed: CP203
inactive: all other assays above

CC1(C)[C@@H]2CC[C@@]1(C)C(=O)C2
not listed: CP203
inactive: all other assays above

CCCCc1ncc(/C=C(\Cc2cccs2)C(=O)O)n1Cc1ccc(C(=O)O)cc1
not listed: CP203
inactive: all other assays above

CC(O)COc1ccccc1 (centres undefined)
not listed: CP203
inactive: all other assays above

CCC(=O)c1ccc(O)cc1
not listed: CP203
inactive: all other assays above

C[C@H](N)[C@H](O)c1cccc(O)c1
not listed: CP203
inactive: all other assays above

C[C@@H]1CN(c2c(F)c(F)c3c(=O)c(C(=O)O)cn(C4CC4)c3c2F)C[C@H](C)N1
not listed: CP203
inactive: all other assays above

CCCCC(CC)COC(=O)c1ccccc1O (centres undefined)
not listed: CP203
inactive: all other assays above

CC12CCC(CC1)C(C)(C)O2
not listed: CP203
inactive: all other assays above

OCc1cc(C(O)CNCCCCCCOCCCCc2ccccc2)ccc1O (centres undefined)
inactive: ATS95 | C2A | CP185 | CP192 | CP194 | CP201

Cc1c(O)cccc1C(=O)N[C@@H](CSc1ccccc1)[C@H](O)CN1C[C@H]2CCCC[C@H]2C[C@H]1C(=O)NC(C)(C)C
inactive: C2A | CP185 | CP192 | CP211

NCCNCCNCCN
not listed: ATS95 | CP215 | CP203
inactive: all other assays above

CCN(CC)CCNC(=O)c1c(C)[nH]c(/C=C2\C(=O)Nc3ccc(F)cc32)c1C
active: ATS95 7.08 µM | C2A 11.2 µM | CP185 7.08 µM | CP191 7.94 µM | CP211 10.7 µM

CNC(=O)Oc1ccc2c(c1)[C@]1(C)CCN(C)[C@@H]1N2C
active: C2A 1.78 µM | CP185 1.58 µM | CP191 2.24 µM

[Cl][In]([Cl])[Cl]
inactive: C2A | CP185 | CP192 | CP194 | CP201 | CP211

CN1CCCCC1CCN1c2ccccc2Sc2ccc(S(C)=O)cc21 (centres undefined)
active: CP215 15.1 µM
inactive: CP185 | CP192 | CP201

CC(C(O)c1ccc(O)cc1)N1CCC(Cc2ccccc2)CC1 (centres undefined)
active: C2A 10 µM | CP185 8.91 µM | CP191 7.94 µM | CP194 15.1 µM

CCCCN1CCCC[C@H]1C(=O)Nc1c(C)cccc1C
not listed: ATS95 | CP194 | CP203
inactive: all other assays above

OCCN1CCN(CCCN2c3ccccc3Sc3ccc(Cl)cc32)CC1
active: CP191 3.16 µM
inactive: C2A | CP192

Cc1cc(N)c2ccccc2[n+]1CCCCCCCCCC[n+]1c(C)cc(N)c2ccccc21
active: C2A 0.282 µM | CP185 0.316 µM | CP191 0.0501 µM | CP194 0.361 µM | CP201 0.642 µM | CP211 0.144 µM | CP215 0.809 µM

Nc1ccc(S(=O)(=O)Nc2ccc(Cl)nn2)cc1
active: CP191 1.12 µM
not listed: ATS95 | C2A | CP185
inactive: all other assays above

Cc1cc2c(cc1S(N)(=O)=O)S(=O)(=O)CCC2
not listed: ATS95
inactive: all other assays above

CCN(CC)CCNC(C(=O)OCCC(C)C)c1ccccc1 (centres undefined)
active: CP203 9.53 µM
inactive: CP211

O=C1NS(=O)(=O)c2ccccc21
not listed: ATS95 | CP203
inactive: all other assays above

c1ccc(CN(CC2=NCCN2)c2ccccc2)cc1
inactive: CP191 | CP192 | CP201 | CP211

CSc1ccc2c(c1)N(CCC1CCCCN1C)c1ccccc1S2 (centres undefined)
inactive: CP201 | CP211

CC(CN1c2ccccc2Sc2ccccc21)N(C)C (centres undefined)
not listed: ATS95 | CP215 | CP203
inactive: all other assays above

CCOc1nc2cccc(C(=O)O)c2n1Cc1ccc(-c2ccccc2-c2nn[nH]n2)cc1
inactive: CP185 | CP191 | CP192 | CP201 | CP211

CSc1ccc2c(c1)C(N1CCN(C)CC1)Cc1ccccc1S2 (centres undefined)
inactive: CP192 | CP201

Cc1ccc2nc(N)[nH]c(=O)c2c1Sc1ccncc1
inactive: CP192 | CP194 | CP201 | CP203
active: C2A 11.2 µM | CP185 5.01 µM | CP191 2.51 µM

COc1ccc2[nH]c(S(=O)Cc3ncc(C)c(OC)c3C)nc2n1 (centres undefined)
inactive: CP192 | CP194 | CP201 | CP211 | CP215

CN1CCC[C@@H]1Cc1c[nH]c2ccc(CCS(=O)(=O)c3ccccc3)cc12
active: CP191 5.01 µM
inactive: CP185 | CP192

C[C@]12C[C@H](O)[C@H]3[C@@H](CCC4=CC(=O)CC[C@@]43C)[C@@H]1CC[C@@H]2C(=O)CO
inactive: CP192 | CP194 | CP201 | CP203 | CP211 | CP215

CCCc1c(OCCCCc2nn[nH]n2)ccc(C(C)=O)c1O
not listed: CP191
inactive: all other assays above

CNCCC(Oc1ccc(C(F)(F)F)cc1)c1ccccc1 (centres undefined)
inactive: CP185 | CP192 | CP201 | CP211

CNCCCC1c2ccccc2C=Cc2ccccc21
inactive: C2A | CP185 | CP192 | CP201 | CP211

CC(C)(C)C(=O)C(Oc1ccc(Cl)cc1)n1ccnc1 (centres undefined)
inactive: CP185
active: CP203 13.5 µM

CCCCOc1cc(C(=O)OCCN(CC)CC)ccc1N
not listed: ATS95
inactive: all other assays above

CN(C)CCCN1c2ccccc2Sc2ccc(Cl)cc21
active: ATS95 11.2 µM | CP215 15.1 µM
inactive: CP201

NC(=O)N/N=C/c1ccc([N+](=O)[O-])o1
inactive: CP192 | CP211

CN(C)CCN(Cc1ccccc1)c1ccccn1
not listed: ATS95 | CP203
inactive: all other assays above

Reference: PubChem BioAssay (NCATS)
